{
  "source": "ChEMBL document CHEMBL4888484",
  "about": "“Replenishing the malaria drug discovery pipeline: Screening and hit evaluation of the MMV Hit Generation Library 1 (HGL1) against asexual blood stage Plasmodium falciparum ,using a nano luciferase reporter read-out” (2022)",
  "note": "Screen size: about 150,000 compounds; about 540 (0.36%) showed an effect of 50% or more. The sample holds strong results, similar compounds and a random draw of the others, so the mix is not that of the screen.",
  "data": [
    {"tested_on": "Plasmodium falciparum", "assay": "Primary screen in NF54 nanoGlo assay, in single point, at 2uM, 72h; a lower Z score goes with more inhibition", "assay_type": "functional, Erythrocyte", "conditions": "timepoint 72 hour", "units": {"% Inhibition": "%"}, "values": [
      {"smiles": "COC(=O)c1cc(OC)ccc1-c1cccc(C(=O)N2CCNC[C@@H]2C)c1", "% Inhibition": -17, "Z score": 1.67},
      {"smiles": "C#CCn1cnc(-c2ccccc2)c1NC(=O)CCc1ccc(C(C)C)cc1", "% Inhibition": -7, "Z score": 0.8},
      {"smiles": "Cc1nn(-c2nc3ccccc3[nH]2)c2c1[C@@H](c1ccc(Cl)c(Cl)c1)CC(=O)N2", "% Inhibition": 14, "Z score": -1.74},
      {"smiles": "CCC1=Nc2ccccc2N=C(NC(=O)C(C)C)[C@H]1c1ccc(F)cc1", "% Inhibition": 64, "Z score": -2.85},
      {"smiles": "COc1cccc(-c2nc(C)c(C(=O)Nc3cccc4[nH]ccc34)s2)c1", "% Inhibition": -1, "Z score": 0.1},
      {"smiles": "Cc1noc(Cl)c1CC(=O)N1CCCC(C)(C)CC1", "% Inhibition": 44, "Z score": -6.85},
      {"smiles": "CN1CCC[C@@H]1CCNC(=O)c1ccc2nc(-c3ccc(F)cc3)cn2c1", "% Inhibition": 8, "Z score": -1.12},
      {"smiles": "CC(=O)c1ccccc1C(=O)NCCCc1ncc[nH]1", "% Inhibition": -9, "Z score": 1.13},
      {"smiles": "C[C@H](NCc1ccccc1CN1CCOCC1)C(=O)Nc1cccc2ccccc12", "% Inhibition": -7, "Z score": 1.29},
      {"smiles": "CO[C@@H](C)C(=O)N(Cc1ncc[nH]1)c1cncc(Br)c1", "% Inhibition": 2, "Z score": -0.29},
      {"smiles": "COc1cc(NC(=O)Cc2ccc(OC)c(OC)c2)ncn1", "% Inhibition": 8, "Z score": -1.51},
      {"smiles": "O=C(NCCN1C(=O)COC1=O)c1cccs1", "% Inhibition": 12, "Z score": -2.12},
      {"smiles": "CC1(C2CC2)CCN(C(=O)c2csnn2)CC1", "% Inhibition": 2, "Z score": -0.37},
      {"smiles": "N[C@@H](c1ccc2c(c1)CCO2)c1cc(Cl)ccc1Cl", "% Inhibition": 0, "Z score": -0.02},
      {"smiles": "Cc1nncn1C1CCN(S(=O)(=O)c2ccc(Cl)cc2)CC1", "% Inhibition": -11, "Z score": 1.89},
      {"smiles": "C[C@@H](CNc1nc(-c2ccccc2)nc2ccccc12)N1CCOCC1", "% Inhibition": -9, "Z score": 1.51},
      {"smiles": "N#CCc1ncc(CCN2C(=O)c3ccccc3C2=O)s1", "% Inhibition": 51, "Z score": -6.59},
      {"smiles": "CCCN1CCC(NCc2ccc(-c3cccc(Cl)c3Cl)o2)CC1", "% Inhibition": 55, "Z score": -11.87},
      {"smiles": "COc1ccc(F)cc1S(=O)(=O)N1CC2(C[C@H](CC(=O)NCC3CC3)CO2)C1", "% Inhibition": -2, "Z score": 0.34},
      {"smiles": "Cc1cc(C)c2c(c1)N(C(=O)Cc1cnccc1C)CCO2", "% Inhibition": -7, "Z score": 0.88},
      {"smiles": "CC(C)[C@@H](C(=O)NCc1cccc(C(F)(F)F)c1)N1CCCS1(=O)=O", "% Inhibition": -4, "Z score": 0.83},
      {"smiles": "Cc1ccncc1C(=O)N1CCCN(Cc2ccncc2)[C@H](c2ccccc2)CC(=O)NCC1", "% Inhibition": -4, "Z score": 0.48},
      {"smiles": "O=C(NCc1ccco1)Nc1nccs1", "% Inhibition": 1, "Z score": -0.2},
      {"smiles": "CCOC(=O)N1CCC(NC(=O)c2coc(NC(=O)Cc3c(C)noc3C)n2)CC1", "% Inhibition": 18, "Z score": -2.53},
      {"smiles": "CN1CC2(CCN(C(=O)c3ccccc3O)CC2)C[C@@H](c2ccccc2)C1=O", "% Inhibition": -14, "Z score": 1.81},
      {"smiles": "Cn1cnnc1N1CCN(C(=O)NC[C@]2(C)C[C@H]2c2ccccc2)CC1", "% Inhibition": -9, "Z score": 1.79},
      {"smiles": "CCN1CCN(Cc2cccc3cccnc23)C(C)(C)C1=O", "% Inhibition": -9, "Z score": 1.65},
      {"smiles": "c1ccc([C@@H]2CN(C3CC3)CC3(CCN(Cc4ccccn4)CC3)C2)cc1", "% Inhibition": -10, "Z score": 1.74},
      {"smiles": "CC(NC(=O)NC(C)c1ccc(-c2cccnc2)cc1)c1ccncc1", "note": "(centres undefined)", "% Inhibition": 7, "Z score": -1.01},
      {"smiles": "COc1ccc(C(=O)OCC(=O)Nc2cc(C3CC3)nn2-c2ccccc2)c(O)c1", "% Inhibition": -7, "Z score": 1.34},
      {"smiles": "CNc1ncc(C(=O)N2CCC[C@H](C(=O)c3cc(C)c(OC)c(C)c3)C2)cn1", "% Inhibition": 4, "Z score": -0.72},
      {"smiles": "CCC[C@H](NC1CCN(C(=O)OC)CC1)C1CC1", "% Inhibition": 7, "Z score": -0.96},
      {"smiles": "COc1ccc(-c2cc3n(n2)C[C@@](C)(C(=O)NCc2ccccc2)N(Cc2ccc4c(c2)OCO4)C3=O)cc1", "% Inhibition": 52, "Z score": -8.23},
      {"smiles": "CC1CC(Nc2ncnc3cc(Br)ccc23)CCN1C", "note": "(centres undefined)", "% Inhibition": 97, "Z score": -8.72},
      {"smiles": "O=C(N[C@@H](CN1CCCC1)c1ccccc1)N1CCC(c2ccn[nH]2)CC1", "% Inhibition": 50, "Z score": -8.21},
      {"smiles": "COc1ccc(S(=O)(=O)N2CCC(n3cnnc3C)CC2)cc1Cl", "% Inhibition": -11, "Z score": 1.63},
      {"smiles": "Cc1ccc(-c2nnc(N3CCC4(CCOC4)C3)n2CC2CCCO2)s1", "note": "(centres undefined)", "% Inhibition": -3, "Z score": 0.32},
      {"smiles": "CCn1ccc(C(=O)N2CC(N(Cc3cccnc3)S(C)(=O)=O)C2)n1", "% Inhibition": -4, "Z score": 0.78},
      {"smiles": "Cc1cccc(CN2C[C@@H](O)C[C@H]2c2nnc3n2CCN(C(=O)C(C)C)C3)c1", "% Inhibition": 4, "Z score": -0.68},
      {"smiles": "CN1C(=O)CC[C@@]12CCN(C(=O)Nc1ccc3c(c1)OCCO3)C2", "% Inhibition": -5, "Z score": 0.78},
      {"smiles": "CCn1nc(-n2cnnc2)c(NS(=O)(=O)c2ccc(C)cc2)c1C", "% Inhibition": -9, "Z score": 1.53},
      {"smiles": "O=C(NCCN1CCCC1)c1ccc(-c2c(-c3ccc(F)cc3)ncn2C2CCCC2)o1", "% Inhibition": 5, "Z score": -0.8}
    ]}
  ]
}
